Screening results (PubChem BioAssay)
An excerpt weighted towards active compounds, which were near 3.1% of everything screened.
GSIS activator = primary screen for activators of insulin secretion dependent on glucose, INS-1E cells, GLuc reporter luminescence. 370,000 tested, 0.61% active. INS-1E GLuc reporter insulin secretion, 2-3 h. activation, % at 16.6 µM. AID 743287;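 active = lowest replicate activation of at least 40%, so every replicate reaches that level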
dFosB activator = activators of mouse delta FosB homodimer | activation, % at 25 µM | purified delta FosB, TAMRA-CDK5 oligo fluorescence polarization; percent of positive-control signal above neutral wells | P13346 | 340,000 tested, 0.99% active;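 active = mean activation above about 17%, with every replicate also reaching it, limit read from the data, passing the limit was not always enough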
MLL AF4-AF9 inh = blocks AF4 peptide binding to human AF9; P42568; AlphaScreen, biotin-AF4 peptide binding to FLAG-AF9; inhibition, % at 10 µM; 350,000 tested, 0.47% active; AID 651704;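 active = every replicate reaching a set inhibition limit, whatever the replicate mean, cut at about 25% in these data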
RAD52 inh = blocks human RAD52 DNA annealing; P43351; recombinant RAD52 DNA annealing, FRET fluorescence; inhibition, % at 18.7 µM; 360,000 tested, 0.46% active; AID 651710;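 active = every replicate showing at least 50% inhibition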
Target sequence (P43351 whole entry, looked up): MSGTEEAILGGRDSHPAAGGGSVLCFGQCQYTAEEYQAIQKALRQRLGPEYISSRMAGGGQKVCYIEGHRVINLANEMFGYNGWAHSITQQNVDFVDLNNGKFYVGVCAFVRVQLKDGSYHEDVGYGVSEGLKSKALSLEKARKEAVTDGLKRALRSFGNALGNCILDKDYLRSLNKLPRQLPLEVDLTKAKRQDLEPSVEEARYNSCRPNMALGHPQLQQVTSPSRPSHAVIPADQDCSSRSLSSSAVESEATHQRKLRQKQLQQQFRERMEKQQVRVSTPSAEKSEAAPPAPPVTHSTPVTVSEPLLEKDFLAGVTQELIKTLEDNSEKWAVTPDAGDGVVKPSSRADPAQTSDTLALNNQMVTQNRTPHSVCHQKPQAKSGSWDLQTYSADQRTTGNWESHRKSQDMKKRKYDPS
DENV2 CPE = DENV2-induced cell death inhibition; 350,000 tested, 1.7% active; CPE inhibition, % at 9.99 µM; DENV2-infected cells, cytopathic effect rescue, plate reader; in the data active = CPE inhibition above about 20%, passing the limit was not always enough; tested in BHK-21 cells
RAD54 inh = blocks human RAD54 Holliday junction branch migration; inhibition, % at 10.4 µM; FAM/BHQ fluorescence; 360,000 tested, 0.14% active; Q92698;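 active = mean normalized replicate activity at least 40 and at least half of replicates scoring 40 or more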;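 also: inhibitors cause a drop in the FAM fluorescence signal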
Each line names hits and unclear results; the compound was inactive in the other large screens.

CCCCCc1c(-c2ccc(OC)cc2)ncn1CCc1ccccc1OC	none (no result: dFosB activator, RAD54 inh)
COc1ccc(CN=C(C#N)C2=C(O)c3ccccc3C2=O)cc1	none (no result: GSIS activator, RAD54 inh)
COc1cc(/C=N\Nc2nc3ccccc3[nH]2)cc(OC)c1OC	none (no result: GSIS activator, MLL AF4-AF9 inh, RAD52 inh, DENV2 CPE)
Cc1ccc(S(=O)(=O)Nc2ccc(O)c3cccnc23)cc1	none
CNC[C@@H]1Oc2c(NC(=O)Nc3ccc(OC)cc3)cccc2C(=O)N([C@@H](C)CO)C[C@H]1C	none (no result: dFosB activator, MLL AF4-AF9 inh, RAD52 inh, DENV2 CPE, RAD54 inh)
O=C(Nc1cc(F)ccc1F)N[C@H]1CC[C@H](CCNC(=O)c2cnccn2)O[C@H]1CO	none (no result: dFosB activator)
CCCC(=O)Nc1ccc2c(c1)C(=O)N(C)C[C@@H](OC)[C@H](C)CN(Cc1ccccn1)[C@H](C)CO2	none (no result: dFosB activator)
COc1ccccc1OCC(=O)Nc1ccc(N2CCOCC2)cc1N1CCOCC1	DENV2 CPE 29.1 (no result: GSIS activator)
Cc1sc2ncnc(N3CCC(C(=O)Nc4ccc(Cl)cc4Cl)CC3)c2c1C	DENV2 CPE 30 (no result: RAD54 inh)
Nc1nc(Cl)cc(NCCc2ccccc2)n1	none (no result: dFosB activator, RAD54 inh)
CC(C)(C)N1C(=O)c2ccc(C(=O)Nc3ccc(O)cc3)cc2C1=O	DENV2 CPE 54.3
Cc1ccc(Nc2ncnc3sccc23)c(C)c1	GSIS activator 42
COc1ccc(/C=C2\SC(=S)N(CCCC(=O)NNC(=O)c3ccccc3O)C2=O)cc1	dFosB activator 45 (no result: RAD54 inh)
CN(C[C@H]1N[C@@H](CO)[C@H]1c1ccc(-c2cccc(F)c2)cc1)C(=O)CC1CC1	DENV2 CPE 20 (no result: dFosB activator)
C[C@@H](NC(=O)C[C@@H]1CC[C@@H]2[C@H](COC[C@@H](O)CN2Cc2cc(F)ccc2F)O1)c1ccccc1	none (no result: dFosB activator)
NC(=O)c1ccsc1NC(=O)CSc1ncnc2sccc12	GSIS activator 57, MLL AF4-AF9 inh inconclusive
COc1ccc(/C=C2/SC(=S)N(CCCC(=O)Nc3ccccc3C(=O)O)C2=O)cc1	none
COc1ccc(Nc2c3c(nc4ccccc24)CCC3)c(OC)c1	none
CC(C)NC(=O)N(C)C[C@@H]1Oc2cc(-c3ccncc3)ccc2S(=O)(=O)N([C@H](C)CO)C[C@H]1C	none (no result: dFosB activator)
COc1ccccc1CC(=O)NNC(=O)c1cccs1	none
O=c1cc(Cl)[nH]c(=O)n1CCNc1ncc(C(F)(F)F)cc1Cl	none (no result: MLL AF4-AF9 inh, RAD52 inh, DENV2 CPE, RAD54 inh)
C[C@H](CO)N1C[C@H](C)[C@@H](CN(C)C(=O)NC2CCCCC2)Oc2c(NC(=O)Cn3cnnn3)cccc2C1=O	none (no result: dFosB activator, MLL AF4-AF9 inh, RAD52 inh, DENV2 CPE, RAD54 inh)
O=C(Nc1ccc(F)cc1)N[C@@H]1C[C@@H]2O[C@@H](CO)CC[C@@H]2O[C@@H]1CCc1ccc(C2=CCCC2)cc1	none (no result: GSIS activator, dFosB activator, MLL AF4-AF9 inh, RAD52 inh, RAD54 inh)
NC1=NC[C@H](CC2CCCCC2)N1CCc1cc(C(F)(F)F)cc(C(F)(F)F)c1	GSIS activator active (no result: DENV2 CPE)
Cc1ccc(NC(=O)/C(C#N)=C/c2cn(CC(=O)NCc3ccco3)c3ccccc23)cc1C	dFosB activator 60
Oc1ccc(/C=N/Nc2cc(N3CCCC3)nc(N3CCCC3)n2)cc1	none (no result: GSIS activator, MLL AF4-AF9 inh, RAD52 inh, DENV2 CPE)
Cc1ccc2c(c1)N(C(=O)CCC(=O)NCCCN1CCOCC1)CC(C)O2 (stereo not drawn)	none
O=C(C[C@@H]1C[C@@H]2c3cc(NC(=O)NC4CCCC4)ccc3O[C@@H]2[C@H](CO)O1)NC1CCCC1	none (no result: dFosB activator)
CN1c2ccc(-c3ccccc3)cc2[C@@H]2[C@@H](CCN2C(=O)Cc2ccccn2)[C@@H]1CO	DENV2 CPE 22 (no result: dFosB activator)
CCOC(=O)c1cnc2c(cnn2C)c1Oc1ccc(OC)cc1	GSIS activator 62 (no result: RAD54 inh)
C[C@H]1CN([C@@H](C)CO)C(=O)c2cc(NC(=O)CCC(F)(F)F)ccc2O[C@H]1CN(C)S(=O)(=O)c1ccc(Cl)cc1	DENV2 CPE 73 (no result: dFosB activator)
N#Cc1ccc(-c2nc3ccc(Br)cn3c2Cc2ccccc2C(F)(F)F)cc1	none (no result: dFosB activator)
CC(=O)Nc1ccc(NC(=O)CSc2nnc(-c3cccs3)n2N)cc1	DENV2 CPE 60
